# Experimental data from article PMC7862700, “An all-to-all approach to the identification of sequence-specific readers for epigenetic DNA modifications on cytosine”.
# Legend:
# Assay in all cases: DAPPL (digital affinity profiling via proximity ligation, sequencing); 10 mM Tris-HCl pH 7.5, 50 mM NaCl, 1 mM DTT, 4% glycerol, room temperature, 30 min; GST-TFs on glutathione beads, 16-mer random dsDNA library, 0.1% formaldehyde crosslink after washing; high values mean tight binding
# [1] = biological target: T1, FLI1 (Homo sapiens, UniProt Q01543 1-452); conditions: protein: recombinant; tags: N-terminal GST; dsDNA, one strand shown
# T1 sequence: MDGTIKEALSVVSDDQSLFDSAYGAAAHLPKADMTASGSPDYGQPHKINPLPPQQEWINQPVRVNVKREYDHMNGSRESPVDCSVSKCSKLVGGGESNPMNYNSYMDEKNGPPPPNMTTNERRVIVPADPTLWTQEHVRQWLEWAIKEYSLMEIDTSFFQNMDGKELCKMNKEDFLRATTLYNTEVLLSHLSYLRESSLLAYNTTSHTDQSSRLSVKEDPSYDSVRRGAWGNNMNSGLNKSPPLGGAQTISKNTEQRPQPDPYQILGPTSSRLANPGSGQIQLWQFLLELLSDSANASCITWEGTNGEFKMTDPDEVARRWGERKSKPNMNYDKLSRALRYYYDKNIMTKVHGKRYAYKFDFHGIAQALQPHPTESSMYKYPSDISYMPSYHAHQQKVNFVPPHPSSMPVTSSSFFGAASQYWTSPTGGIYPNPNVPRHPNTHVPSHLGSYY
# How it was run: (§1)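 In yeast, human transcription factors were expressed with a GST fusion, then pulled down on glutathione beads and given DNA barcodes. Pooled with a tag-only sample, they were exposed to 200 nmole of a 16-mer random double-stranded DNA library (Tris/NaCl/DTT/glycerol buffer, room temperature, 30 min), washed, crosslinked with 0.1% formaldehyde, proximity-ligated using BsaI/T4 ligase for 1 h at 37 °C, PCR-amplified and read on an Illumina NextSeq500. Each hexamer's frequency of reads for a factor, divided by the matching frequency for the tag-only sample, gives the binding signal.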
# [2] = biological target: T2, ELK1 (Homo sapiens, UniProt P19419 1-428); conditions: protein: recombinant; tags: N-terminal GST; dsDNA, one strand shown
# T2 sequence: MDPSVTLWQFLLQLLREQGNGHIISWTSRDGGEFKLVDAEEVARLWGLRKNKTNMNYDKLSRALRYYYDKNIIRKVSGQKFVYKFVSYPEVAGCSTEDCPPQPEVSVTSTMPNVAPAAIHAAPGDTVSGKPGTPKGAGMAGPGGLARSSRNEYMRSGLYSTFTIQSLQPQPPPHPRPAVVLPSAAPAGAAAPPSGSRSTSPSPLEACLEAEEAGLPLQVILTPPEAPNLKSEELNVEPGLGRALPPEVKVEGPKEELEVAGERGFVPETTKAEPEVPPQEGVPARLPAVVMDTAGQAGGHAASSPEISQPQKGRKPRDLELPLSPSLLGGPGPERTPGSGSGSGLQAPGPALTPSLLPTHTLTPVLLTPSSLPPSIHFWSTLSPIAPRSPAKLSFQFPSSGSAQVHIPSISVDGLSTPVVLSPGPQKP
# How it was run: as §1
# [3] = biological target: T3, GABPA (Homo sapiens, UniProt Q06546 1-454); conditions: protein: recombinant; tags: N-terminal GST; dsDNA, one strand shown
# T3 sequence: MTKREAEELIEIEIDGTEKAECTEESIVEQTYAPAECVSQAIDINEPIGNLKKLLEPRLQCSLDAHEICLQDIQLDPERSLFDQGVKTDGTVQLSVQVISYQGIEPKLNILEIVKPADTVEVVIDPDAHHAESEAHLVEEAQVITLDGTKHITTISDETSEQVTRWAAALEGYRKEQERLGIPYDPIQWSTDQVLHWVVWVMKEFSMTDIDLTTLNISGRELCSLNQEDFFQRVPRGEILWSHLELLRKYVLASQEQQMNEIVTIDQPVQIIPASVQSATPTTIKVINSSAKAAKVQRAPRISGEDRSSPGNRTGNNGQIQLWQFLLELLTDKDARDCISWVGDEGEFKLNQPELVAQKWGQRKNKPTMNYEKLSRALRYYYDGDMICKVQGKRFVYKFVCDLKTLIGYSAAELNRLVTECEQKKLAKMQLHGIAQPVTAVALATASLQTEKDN
# How it was run: as §1
# [4] = biological target: T4, ERG (Homo sapiens, UniProt P11308 1-479); conditions: protein: recombinant; tags: N-terminal GST; dsDNA, one strand shown
# T4 sequence: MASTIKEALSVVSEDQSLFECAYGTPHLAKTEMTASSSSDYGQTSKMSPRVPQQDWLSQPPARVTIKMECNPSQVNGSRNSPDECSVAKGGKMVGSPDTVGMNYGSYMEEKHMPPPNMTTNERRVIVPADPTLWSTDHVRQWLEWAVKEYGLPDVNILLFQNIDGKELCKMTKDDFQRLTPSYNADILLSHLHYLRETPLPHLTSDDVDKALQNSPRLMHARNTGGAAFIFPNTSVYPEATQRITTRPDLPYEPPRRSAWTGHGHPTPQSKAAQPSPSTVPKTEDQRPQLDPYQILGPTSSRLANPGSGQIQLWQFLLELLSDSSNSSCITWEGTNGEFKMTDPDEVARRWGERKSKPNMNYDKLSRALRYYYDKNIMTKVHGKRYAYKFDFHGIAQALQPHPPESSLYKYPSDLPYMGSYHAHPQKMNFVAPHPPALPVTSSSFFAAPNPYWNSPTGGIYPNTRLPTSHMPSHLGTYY
# How it was run: as §1
# [5] = biological target: ELF1 (Homo sapiens, UniProt P32519 1-619); conditions: protein: recombinant; tags: N-terminal GST; dsDNA, one strand shown
# How it was run: as §1
# [6] = biological target: T5, EHF (Homo sapiens, UniProt Q9NZC4 1-300); conditions: protein: recombinant; tags: N-terminal GST; dsDNA, one strand shown
# T5 sequence: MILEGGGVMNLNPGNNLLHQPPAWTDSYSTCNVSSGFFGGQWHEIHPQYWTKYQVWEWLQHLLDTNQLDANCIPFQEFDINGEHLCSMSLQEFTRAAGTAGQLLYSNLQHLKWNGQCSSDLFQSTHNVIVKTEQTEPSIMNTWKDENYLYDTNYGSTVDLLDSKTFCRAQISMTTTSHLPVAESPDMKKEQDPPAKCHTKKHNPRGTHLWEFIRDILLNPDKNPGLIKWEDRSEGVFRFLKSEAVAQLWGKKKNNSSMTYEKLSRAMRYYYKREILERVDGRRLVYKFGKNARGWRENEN
# How it was run: as §1
# [7] = biological target: SPI1 (Homo sapiens, UniProt P17947 1-270); conditions: protein: recombinant; tags: N-terminal GST; dsDNA, one strand shown
# How it was run: as §1
# [8] = biological target: SPIB (Homo sapiens, UniProt Q01892 1-262); conditions: protein: recombinant; tags: N-terminal GST; dsDNA, one strand shown
# How it was run: as §1
# [9] = biological target: T6, ELK3 (Homo sapiens, UniProt P41970 1-407); conditions: protein: recombinant; tags: N-terminal GST; dsDNA, one strand shown
# T6 sequence: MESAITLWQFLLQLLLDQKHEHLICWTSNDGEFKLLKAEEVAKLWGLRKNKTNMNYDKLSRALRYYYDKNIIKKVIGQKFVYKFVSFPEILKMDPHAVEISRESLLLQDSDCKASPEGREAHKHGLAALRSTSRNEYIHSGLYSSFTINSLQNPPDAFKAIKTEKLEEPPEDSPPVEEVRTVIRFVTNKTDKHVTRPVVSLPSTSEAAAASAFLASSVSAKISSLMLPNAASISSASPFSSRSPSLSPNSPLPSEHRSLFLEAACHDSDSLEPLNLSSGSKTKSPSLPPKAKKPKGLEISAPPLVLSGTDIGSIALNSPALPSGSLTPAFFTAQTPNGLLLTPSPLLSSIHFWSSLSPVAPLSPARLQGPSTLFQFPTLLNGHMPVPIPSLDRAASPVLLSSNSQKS
# How it was run: as §1
# [10] = biological target: T7, FEV (Homo sapiens, UniProt Q99581 1-238); conditions: protein: recombinant; tags: N-terminal GST; dsDNA, one strand shown
# T7 sequence: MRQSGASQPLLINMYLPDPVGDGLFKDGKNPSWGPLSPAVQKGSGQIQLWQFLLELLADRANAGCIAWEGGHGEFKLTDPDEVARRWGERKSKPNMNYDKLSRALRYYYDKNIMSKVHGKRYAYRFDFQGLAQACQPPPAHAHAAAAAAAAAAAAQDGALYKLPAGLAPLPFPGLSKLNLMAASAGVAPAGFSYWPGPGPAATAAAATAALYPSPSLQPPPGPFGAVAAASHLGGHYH
# How it was run: as §1
# [11] = biological target: ETV5 (Homo sapiens, UniProt P41161 1-510); conditions: protein: recombinant; tags: N-terminal GST; dsDNA, one strand shown
# How it was run: as §1
# [12] = biological target: HSF1 (Homo sapiens, UniProt Q00613 1-529); conditions: protein: recombinant; tags: N-terminal GST; chain copies: 3; dsDNA, one strand shown
# How it was run: as §1
# [13] = biological target: ELF4 (Homo sapiens, UniProt Q99607 1-663); conditions: protein: recombinant; tags: N-terminal GST; dsDNA, one strand shown
# How it was run: as §1
# [14] = biological target: T8, ELK4 (Homo sapiens, UniProt P28324-2 1-405); conditions: protein: recombinant; tags: N-terminal GST; dsDNA, one strand shown
# T8 sequence: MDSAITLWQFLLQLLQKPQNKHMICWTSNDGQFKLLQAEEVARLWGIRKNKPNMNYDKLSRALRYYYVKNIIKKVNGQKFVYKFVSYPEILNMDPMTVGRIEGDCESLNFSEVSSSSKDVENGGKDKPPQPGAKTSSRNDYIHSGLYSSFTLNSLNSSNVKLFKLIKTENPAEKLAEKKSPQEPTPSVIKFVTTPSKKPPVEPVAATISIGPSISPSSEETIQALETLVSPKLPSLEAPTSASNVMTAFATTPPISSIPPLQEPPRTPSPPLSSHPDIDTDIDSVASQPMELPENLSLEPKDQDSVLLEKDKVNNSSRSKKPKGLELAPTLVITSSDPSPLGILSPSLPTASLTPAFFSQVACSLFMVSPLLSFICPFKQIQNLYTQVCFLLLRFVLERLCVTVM
# How it was run: as §1
# [15] = biological target: T9, ETV2 (Homo sapiens, UniProt O00321 1-342); conditions: protein: recombinant; tags: N-terminal GST; dsDNA, one strand shown
# T9 sequence: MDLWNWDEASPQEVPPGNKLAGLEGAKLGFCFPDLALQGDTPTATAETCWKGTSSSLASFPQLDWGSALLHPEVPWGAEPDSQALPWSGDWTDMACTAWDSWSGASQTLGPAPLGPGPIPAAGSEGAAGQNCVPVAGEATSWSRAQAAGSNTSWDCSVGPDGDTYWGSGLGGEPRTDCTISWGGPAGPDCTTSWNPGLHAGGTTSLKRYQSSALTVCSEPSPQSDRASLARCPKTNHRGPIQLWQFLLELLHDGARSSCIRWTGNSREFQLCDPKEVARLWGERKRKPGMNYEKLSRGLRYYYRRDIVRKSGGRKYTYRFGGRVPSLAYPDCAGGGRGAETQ
# How it was run: as §1
# [16] = biological target: T10, ELF3 (Homo sapiens, UniProt P78545 1-371); conditions: protein: recombinant; tags: N-terminal GST; dsDNA, one strand shown
# T10 sequence: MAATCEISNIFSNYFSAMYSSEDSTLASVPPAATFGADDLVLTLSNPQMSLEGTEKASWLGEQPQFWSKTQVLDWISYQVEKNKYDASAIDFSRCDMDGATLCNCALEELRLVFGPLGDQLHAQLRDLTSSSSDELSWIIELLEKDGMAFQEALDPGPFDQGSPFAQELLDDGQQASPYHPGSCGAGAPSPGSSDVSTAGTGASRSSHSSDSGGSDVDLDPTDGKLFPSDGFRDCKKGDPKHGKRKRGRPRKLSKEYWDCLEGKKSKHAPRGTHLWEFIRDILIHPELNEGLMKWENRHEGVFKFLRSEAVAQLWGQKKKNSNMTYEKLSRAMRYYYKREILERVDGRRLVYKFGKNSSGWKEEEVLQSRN
# How it was run: as §1
# [17] = biological target: ETV1 (Homo sapiens, UniProt P50549 1-477); conditions: protein: recombinant; tags: N-terminal GST; dsDNA, one strand shown
# How it was run: as §1
# Sequence of ELF4 (Q99607 whole entry): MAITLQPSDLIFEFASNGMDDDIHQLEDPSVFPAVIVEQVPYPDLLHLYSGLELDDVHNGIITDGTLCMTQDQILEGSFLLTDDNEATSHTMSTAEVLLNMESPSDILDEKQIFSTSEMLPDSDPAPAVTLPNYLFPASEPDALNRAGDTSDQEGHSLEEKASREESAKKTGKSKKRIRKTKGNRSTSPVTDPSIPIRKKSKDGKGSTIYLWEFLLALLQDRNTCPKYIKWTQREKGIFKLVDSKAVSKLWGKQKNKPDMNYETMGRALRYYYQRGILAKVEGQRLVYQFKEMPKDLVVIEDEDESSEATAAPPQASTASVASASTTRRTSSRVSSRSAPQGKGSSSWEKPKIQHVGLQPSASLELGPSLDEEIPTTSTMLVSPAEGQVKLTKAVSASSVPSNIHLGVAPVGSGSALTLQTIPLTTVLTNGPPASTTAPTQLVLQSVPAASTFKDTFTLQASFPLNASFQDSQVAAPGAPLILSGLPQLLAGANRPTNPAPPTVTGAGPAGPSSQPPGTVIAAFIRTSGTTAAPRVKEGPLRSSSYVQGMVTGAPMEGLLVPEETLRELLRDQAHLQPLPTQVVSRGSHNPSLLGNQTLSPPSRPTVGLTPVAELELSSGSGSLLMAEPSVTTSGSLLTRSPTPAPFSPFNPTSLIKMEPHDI
# Sequence of ETV1 (P50549 whole entry): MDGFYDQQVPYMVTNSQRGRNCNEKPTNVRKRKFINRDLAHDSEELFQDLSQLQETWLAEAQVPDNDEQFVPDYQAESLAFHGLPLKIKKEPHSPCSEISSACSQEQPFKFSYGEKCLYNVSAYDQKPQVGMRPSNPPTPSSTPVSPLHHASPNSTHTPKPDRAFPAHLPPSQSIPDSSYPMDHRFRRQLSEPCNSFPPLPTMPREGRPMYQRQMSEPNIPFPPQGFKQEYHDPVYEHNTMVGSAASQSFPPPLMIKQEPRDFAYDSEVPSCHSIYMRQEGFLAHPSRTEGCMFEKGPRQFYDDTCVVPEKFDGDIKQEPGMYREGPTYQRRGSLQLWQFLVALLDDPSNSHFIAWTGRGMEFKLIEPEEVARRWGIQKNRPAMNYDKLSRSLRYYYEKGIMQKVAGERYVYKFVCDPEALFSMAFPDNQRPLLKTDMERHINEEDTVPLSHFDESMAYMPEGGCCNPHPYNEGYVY
# Sequence of ELF1 (P32519 whole entry): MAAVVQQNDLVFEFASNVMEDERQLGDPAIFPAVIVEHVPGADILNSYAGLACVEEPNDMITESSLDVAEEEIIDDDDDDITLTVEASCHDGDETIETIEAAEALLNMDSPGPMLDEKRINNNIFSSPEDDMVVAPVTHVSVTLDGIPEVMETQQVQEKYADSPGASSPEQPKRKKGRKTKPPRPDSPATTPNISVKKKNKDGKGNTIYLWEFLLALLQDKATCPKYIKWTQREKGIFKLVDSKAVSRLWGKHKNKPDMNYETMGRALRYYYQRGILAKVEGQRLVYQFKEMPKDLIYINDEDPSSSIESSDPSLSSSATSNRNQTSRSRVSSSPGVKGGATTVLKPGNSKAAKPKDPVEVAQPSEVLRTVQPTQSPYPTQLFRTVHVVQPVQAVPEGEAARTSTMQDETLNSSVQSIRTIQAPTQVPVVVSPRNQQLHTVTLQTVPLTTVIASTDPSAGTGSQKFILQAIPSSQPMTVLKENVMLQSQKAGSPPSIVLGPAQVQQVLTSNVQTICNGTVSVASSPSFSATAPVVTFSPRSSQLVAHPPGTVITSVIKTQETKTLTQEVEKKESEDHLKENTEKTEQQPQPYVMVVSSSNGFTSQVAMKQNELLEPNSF
# Sequence of SPIB (Q01892 whole entry): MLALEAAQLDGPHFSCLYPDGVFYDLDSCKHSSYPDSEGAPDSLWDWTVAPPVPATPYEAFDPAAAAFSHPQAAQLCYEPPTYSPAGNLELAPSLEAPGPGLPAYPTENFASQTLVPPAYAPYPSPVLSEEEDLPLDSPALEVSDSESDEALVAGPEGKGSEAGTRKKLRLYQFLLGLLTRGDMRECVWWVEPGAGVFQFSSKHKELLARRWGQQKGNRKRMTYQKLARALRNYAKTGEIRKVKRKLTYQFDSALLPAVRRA
# Sequence of ETV5 (P41161 whole entry): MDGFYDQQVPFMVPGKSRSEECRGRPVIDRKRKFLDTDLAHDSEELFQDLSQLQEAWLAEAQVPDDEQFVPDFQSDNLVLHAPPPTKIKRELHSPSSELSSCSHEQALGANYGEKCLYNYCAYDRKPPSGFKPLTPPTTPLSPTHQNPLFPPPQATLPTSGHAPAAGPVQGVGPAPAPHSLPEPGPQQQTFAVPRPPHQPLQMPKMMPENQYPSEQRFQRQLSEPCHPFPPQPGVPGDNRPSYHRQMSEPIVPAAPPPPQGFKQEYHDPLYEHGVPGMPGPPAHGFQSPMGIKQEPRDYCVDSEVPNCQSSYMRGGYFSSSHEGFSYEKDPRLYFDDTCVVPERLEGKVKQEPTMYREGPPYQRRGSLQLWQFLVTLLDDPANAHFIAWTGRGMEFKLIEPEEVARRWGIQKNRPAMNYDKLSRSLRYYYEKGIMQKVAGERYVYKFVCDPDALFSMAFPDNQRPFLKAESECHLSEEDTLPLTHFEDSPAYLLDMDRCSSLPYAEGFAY
# Sequence of HSF1 (Q00613 whole entry): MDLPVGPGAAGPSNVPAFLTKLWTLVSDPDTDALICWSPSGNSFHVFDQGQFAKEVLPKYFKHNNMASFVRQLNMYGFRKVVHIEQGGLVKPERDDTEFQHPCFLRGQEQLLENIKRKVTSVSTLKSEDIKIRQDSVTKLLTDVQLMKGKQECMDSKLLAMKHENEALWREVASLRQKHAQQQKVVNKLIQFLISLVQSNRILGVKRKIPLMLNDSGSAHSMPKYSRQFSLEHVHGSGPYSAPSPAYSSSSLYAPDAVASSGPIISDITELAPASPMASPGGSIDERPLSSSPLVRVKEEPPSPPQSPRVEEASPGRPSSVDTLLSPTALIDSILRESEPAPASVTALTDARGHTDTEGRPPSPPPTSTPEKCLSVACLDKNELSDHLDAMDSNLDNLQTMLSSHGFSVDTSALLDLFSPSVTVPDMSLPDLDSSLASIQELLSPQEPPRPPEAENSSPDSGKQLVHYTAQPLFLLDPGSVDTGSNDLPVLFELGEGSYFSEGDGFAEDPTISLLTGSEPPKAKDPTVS
sequence,measurement,setting,value
CGTTCA,binding signal,[1],"1.11 fold enrichment (6-mer frequency, TF over GST control)"
same,binding signal,[2],"1.24 fold enrichment (6-mer frequency, TF over GST control)"
same,binding signal,[3],"1.24 fold enrichment (6-mer frequency, TF over GST control)"
same,binding signal,[4],"1.09 fold enrichment (6-mer frequency, TF over GST control)"
same,binding signal,[5],"1.13 fold enrichment (6-mer frequency, TF over GST control)"
same,binding signal,[6],"1.18 fold enrichment (6-mer frequency, TF over GST control)"
same,binding signal,[7],"1.16 fold enrichment (6-mer frequency, TF over GST control)"
same,binding signal,[8],"1.2 fold enrichment (6-mer frequency, TF over GST control)"
same,binding signal,[9],"1.07 fold enrichment (6-mer frequency, TF over GST control)"
same,binding signal,[10],"1.25 fold enrichment (6-mer frequency, TF over GST control)"
same,binding signal,[11],"1.16 fold enrichment (6-mer frequency, TF over GST control)"
same,binding signal,[12],"1.03 fold enrichment (6-mer frequency, TF over GST control)"
same,binding signal,[13],"1.17 fold enrichment (6-mer frequency, TF over GST control)"
same,binding signal,[14],"1.14 fold enrichment (6-mer frequency, TF over GST control)"
same,binding signal,[15],"1.19 fold enrichment (6-mer frequency, TF over GST control)"
same,binding signal,[16],"1.13 fold enrichment (6-mer frequency, TF over GST control)"
same,binding signal,[17],"1.18 fold enrichment (6-mer frequency, TF over GST control)"
